# ± gives the standard deviation of the averaged measurements.
# Key:
# Assay in all cases: promoter activity interaction Z-score (Lux/OD deviation from empty-vector control); higher = stronger promoter induction by the compound
# [1] = test system: E. coli BW25113 acrABp lux reporter
# Procedure, shortened: (§1)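 In 384-well plates, 40 µl LB Lennox cultures of E. coli BW25113 with low-copy luxCDABE promoter reporters grew at 37°C. Optical density at 600 nm and light output were recorded every 30 min for 12 h, with windows of 0–8 h for wild type and 1–9 h for deletion strains, and wells under 10% of the median growth value were left out. Each value is a Z-transformed residual of growth-normalised luminescence fitted against a control.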
# [2] = test system: E. coli BW25113 micFp lux reporter
# Procedure, shortened: as §1
# [3] = test system: E. coli BW25113 ompFp lux reporter
# Procedure, shortened: as §1
# [4] = test system: E. coli BW25113 robp lux reporter
# Procedure, shortened: as §1
# [5] = test system: E. coli BW25113 soxSp lux reporter
# Procedure, shortened: as §1
# [6] = test system: E. coli BW25113 tolCp lux reporter
# Procedure, shortened: as §1
# [7] = 0.056 µg/ml, genetic background: wild type
# [8] = 0.056 µg/ml, genetic background: ΔmarA
# [9] = 0.056 µg/ml, genetic background: Δrob
# [10] = 0.056 µg/ml, genetic background: ΔsoxS
# [11] = 0.11 µg/ml, genetic background: wild type
# [12] = 0.11 µg/ml, genetic background: ΔmarA
# [13] = 0.11 µg/ml, genetic background: Δrob
# [14] = 0.11 µg/ml, genetic background: ΔsoxS
# [15] = 0.22 µg/ml, genetic background: wild type
# [16] = 0.22 µg/ml, genetic background: ΔmarA
# [17] = 0.22 µg/ml, genetic background: Δrob
# [18] = 0.22 µg/ml, genetic background: ΔsoxS
# [19] = 0.44 µg/ml, genetic background: wild type
# [20] = 0.44 µg/ml, genetic background: ΔmarA
# [21] = 0.44 µg/ml, genetic background: Δrob
# [22] = 0.44 µg/ml, genetic background: ΔsoxS
compound,measurement,setting,value
CN(C)[C@@H]1C(O)=C(C(N)=O)C(=O)[C@@]2(O)C(O)=C3C(=O)c4c(O)cccc4[C@@](C)(O)[C@H]3C[C@@H]12 [Tetracycline],promoter activity interaction Z-score,[1]; [7],0.26 ± 0.44
same,promoter activity interaction Z-score,[1]; [8],0.996 ± 0.81
same,promoter activity interaction Z-score,[1]; [9],-0.021 ± 0.06
same,promoter activity interaction Z-score,[1]; [10],-0.156 ± 0.057
same,promoter activity interaction Z-score,[1]; [11],0.439 ± 0.11
same,promoter activity interaction Z-score,[1]; [12],0.363 ± 1.1
same,promoter activity interaction Z-score,[1]; [13],0.655 ± 0.19
same,promoter activity interaction Z-score,[1]; [14],0.643 ± 0.026
same,promoter activity interaction Z-score,[1]; [15],1.07 ± 0.24
same,promoter activity interaction Z-score,[1]; [16],-0.35 ± 0.28
same,promoter activity interaction Z-score,[1]; [17],1.78 ± 0.42
same,promoter activity interaction Z-score,[1]; [18],1.59 ± 0.34
same,promoter activity interaction Z-score,[1]; [19],2.18 ± 0.16
same,promoter activity interaction Z-score,[1]; [20],-1.42 ± 0.33
same,promoter activity interaction Z-score,[1]; [21],5.96
same,promoter activity interaction Z-score,[1]; [22],-1.22
same,promoter activity interaction Z-score,[2]; [7],1.46 ± 0.49
same,promoter activity interaction Z-score,[2]; [8],0.0522 ± 0.015
same,promoter activity interaction Z-score,[2]; [9],-0.0785 ± 0.057
same,promoter activity interaction Z-score,[2]; [10],0.373 ± 0.06
same,promoter activity interaction Z-score,[2]; [11],2.61 ± 0.64
same,promoter activity interaction Z-score,[2]; [12],0.188 ± 0.14
same,promoter activity interaction Z-score,[2]; [13],0.177 ± 0.19
same,promoter activity interaction Z-score,[2]; [14],1.44 ± 0.23
same,promoter activity interaction Z-score,[2]; [15],3.37 ± 0.62
same,promoter activity interaction Z-score,[2]; [16],0.403 ± 0.2
same,promoter activity interaction Z-score,[2]; [17],0.131 ± 0.15
same,promoter activity interaction Z-score,[2]; [18],1.86 ± 0.2
same,promoter activity interaction Z-score,[2]; [19],0.313 ± 0.3
same,promoter activity interaction Z-score,[2]; [20],0.3 ± 0.28
same,promoter activity interaction Z-score,[2]; [21],-0.128 ± 0.088
same,promoter activity interaction Z-score,[2]; [22],-0.349 ± 0.37
same,promoter activity interaction Z-score,[3]; [7],1.85 ± 1.5
same,promoter activity interaction Z-score,[3]; [8],1.72 ± 1.3
same,promoter activity interaction Z-score,[3]; [9],1.96 ± 1.3
same,promoter activity interaction Z-score,[3]; [10],0.631 ± 0.11
same,promoter activity interaction Z-score,[3]; [11],2.68 ± 1
same,promoter activity interaction Z-score,[3]; [12],2.53 ± 0.79
same,promoter activity interaction Z-score,[3]; [13],2.36 ± 0.4
same,promoter activity interaction Z-score,[3]; [14],2.15 ± 1
same,promoter activity interaction Z-score,[3]; [15],1.98 ± 0.54
same,promoter activity interaction Z-score,[3]; [16],1.86 ± 0.28
same,promoter activity interaction Z-score,[3]; [17],1.26 ± 0.07
same,promoter activity interaction Z-score,[3]; [18],2.71 ± 0.19
same,promoter activity interaction Z-score,[3]; [19],-0.73 ± 0.18
same,promoter activity interaction Z-score,[3]; [20],-1.97 ± 1.1
same,promoter activity interaction Z-score,[3]; [22],-3.24
same,promoter activity interaction Z-score,[4]; [7],0.998 ± 1.4
same,promoter activity interaction Z-score,[4]; [8],0.179 ± 0.2
same,promoter activity interaction Z-score,[4]; [9],0.105 ± 0.73
same,promoter activity interaction Z-score,[4]; [10],-0.0139 ± 0.3
same,promoter activity interaction Z-score,[4]; [11],1.13 ± 0.42
same,promoter activity interaction Z-score,[4]; [12],-0.0571 ± 0.62
same,promoter activity interaction Z-score,[4]; [13],0.458 ± 0.4
same,promoter activity interaction Z-score,[4]; [14],0.51 ± 0.84
same,promoter activity interaction Z-score,[4]; [15],-0.261 ± 0.053
same,promoter activity interaction Z-score,[4]; [16],-0.985 ± 0.35
same,promoter activity interaction Z-score,[4]; [17],0.638 ± 0.37
same,promoter activity interaction Z-score,[4]; [18],0.945 ± 1.1
same,promoter activity interaction Z-score,[4]; [19],-1.59 ± 0.88
same,promoter activity interaction Z-score,[4]; [20],-2.19 ± 0.95
same,promoter activity interaction Z-score,[4]; [22],-2.66 ± 0.43
same,promoter activity interaction Z-score,[5]; [7],0.151 ± 0.19
same,promoter activity interaction Z-score,[5]; [8],0.0648 ± 0.063
same,promoter activity interaction Z-score,[5]; [9],-0.00055 ± 0.21
same,promoter activity interaction Z-score,[5]; [10],-0.162 ± 0.37
same,promoter activity interaction Z-score,[5]; [11],0.728 ± 0.037
same,promoter activity interaction Z-score,[5]; [12],0.346 ± 0.055
same,promoter activity interaction Z-score,[5]; [13],0.252 ± 0.33
same,promoter activity interaction Z-score,[5]; [14],0.493 ± 0.026
same,promoter activity interaction Z-score,[5]; [15],1.18 ± 0.3
same,promoter activity interaction Z-score,[5]; [16],0.609 ± 0.14
same,promoter activity interaction Z-score,[5]; [17],0.598 ± 0.38
same,promoter activity interaction Z-score,[5]; [18],1.26 ± 0.17
same,promoter activity interaction Z-score,[5]; [19],1.56 ± 0.18
same,promoter activity interaction Z-score,[5]; [20],1.47 ± 0.25
same,promoter activity interaction Z-score,[5]; [21],1.46 ± 1
same,promoter activity interaction Z-score,[5]; [22],0.966 ± 0.8
same,promoter activity interaction Z-score,[6]; [7],0.446 ± 0.25
same,promoter activity interaction Z-score,[6]; [8],0.201 ± 0.44
same,promoter activity interaction Z-score,[6]; [9],0.673 ± 1.5
same,promoter activity interaction Z-score,[6]; [10],-0.654 ± 0.27
same,promoter activity interaction Z-score,[6]; [11],1.04 ± 0.64
same,promoter activity interaction Z-score,[6]; [12],0.0643 ± 0.81
same,promoter activity interaction Z-score,[6]; [13],0.925 ± 0.084
same,promoter activity interaction Z-score,[6]; [14],-0.579 ± 0.46
same,promoter activity interaction Z-score,[6]; [15],1.19 ± 1.5
same,promoter activity interaction Z-score,[6]; [16],1.09 ± 0.74
same,promoter activity interaction Z-score,[6]; [17],1.09 ± 0.63
same,promoter activity interaction Z-score,[6]; [18],0.351 ± 1.5
same,promoter activity interaction Z-score,[6]; [19],-0.0424 ± 0.045
same,promoter activity interaction Z-score,[6]; [20],1.29 ± 2
same,promoter activity interaction Z-score,[6]; [21],1.15 ± 0.23
same,promoter activity interaction Z-score,[6]; [22],0.632 ± 1.4

# From the supplement of paper PMC12282887
